The source of these data is PubChem BioAssay (NCATS).

A short description of assay [1]: qHTS profiling for inhibitors of Plasmodium falciparum proliferation (AID 504749). Further: potency means the concentration at half of the fitted maximal effect.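 On activity, negative = inhibition: 0% = DMSO vehicle and full inhibition = artemisinin control.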 On all read-outs here: nearly all actives have a fitted effect of over 60% in size. The settings on record: P. falciparum in erythrocytes, SYBR Green DNA, 72 h; for activity, negative = inhibition: at 28.7 µM (top of the series). Summed up: (§1)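 P. falciparum-infected erythrocytes (0.3% parasitemia, 2.5% hematocrit final) were exposed to compounds for 72 h at 37 C in 5% CO2, then lysed with SYBR Green buffer overnight at room temperature; parasite DNA fluorescence was normalized to artemisinin and DMSO controls.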

The test system of assay [2] is 3D7. The assay is described as above. The note with it: P. falciparum in erythrocytes, SYBR Green DNA, 72 h; series mostly up to 28.7 µM. In outline:
as §1

The subject of assay [3] is 7G8. The assay is described as above. The settings on record: P. falciparum in erythrocytes, SYBR Green DNA, 72 h; series mostly up to 28.7 µM. Summed up:
as §1

The subject of assay [4] is AA1029. The assay is described as above. The note with it: P. falciparum in erythrocytes, SYBR Green DNA, 72 h; series mostly up to 28.7 µM. In outline: as §1
For assay [5], the system named is AS120. The description is as above. The settings on record: P. falciparum in erythrocytes, SYBR Green DNA, 72 h; series mostly up to 28.7 µM. Summed up:
as §1

In assay [6] the test system is ATS189. The assay is described as above. The settings on record: P. falciparum in erythrocytes, SYBR Green DNA, 72 h; series mostly up to 28.7 µM. Summed up: as §1
Assay [7] relates to ATS95. The description is as above. The note with it: P. falciparum in erythrocytes, SYBR Green DNA, 72 h; series mostly up to 28.7 µM. In outline: as §1
Assay [8] relates to C2A. Described as above. The note with it: P. falciparum in erythrocytes, SYBR Green DNA, 72 h; series mostly up to 28.7 µM. Summed up:
as §1

In assay [9] the test system is CP185. Described as above. The note with it: P. falciparum in erythrocytes, SYBR Green DNA, 72 h; series mostly up to 28.7 µM. In outline:
as §1

Assay [10] deals with CP191. The assay is described as above. The note with it: P. falciparum in erythrocytes, SYBR Green DNA, 72 h; series mostly up to 28.7 µM. Summed up: as §1
Assay [11] deals with CP192. The description is as above. The settings on record: P. falciparum in erythrocytes, SYBR Green DNA, 72 h; series mostly up to 28.7 µM. In outline: as §1
Assay [12] relates to CP194. The description is as above. The settings on record: P. falciparum in erythrocytes, SYBR Green DNA, 72 h; series mostly up to 28.7 µM. Summed up:
as §1

In assay [13] the test system is CP201. The description is as above. The settings on record: P. falciparum in erythrocytes, SYBR Green DNA, 72 h; series mostly up to 28.7 µM. In outline:
as §1

Assay [14] relates to CP203. The assay is described as above. The settings on record: P. falciparum in erythrocytes, SYBR Green DNA, 72 h; series mostly up to 28.7 µM. In outline:
as §1

The test system of assay [15] is CP211. The assay is described as above. The note with it: P. falciparum in erythrocytes, SYBR Green DNA, 72 h; series mostly up to 28.7 µM. In outline: as §1
The test system of assay [16] is CP215. The description is as above. The note with it: P. falciparum in erythrocytes, SYBR Green DNA, 72 h; series mostly up to 28.7 µM. Summed up:
as §1

The subject of assay [17] is CP217. The assay is described as above. The note with it: P. falciparum in erythrocytes, SYBR Green DNA, 72 h; series mostly up to 28.7 µM. In outline: as §1
Assay [18] has as its system CP237. The assay is described as above. The note with it: P. falciparum in erythrocytes, SYBR Green DNA, 72 h; series mostly up to 28.7 µM. Summed up: as §1
The test system of assay [19] is CP238. The assay is described as above. The note with it: P. falciparum in erythrocytes, SYBR Green DNA, 72 h; series mostly up to 28.7 µM. Summed up:
as §1

A short description of assay [20]: qHTS drug screen for cell cycle checkpoint inhibitors in PARPi-resistant BRCA-mutant ovarian cancer cell lines. (AID 1963452; calls by dose curve). The settings on record: PEO1/OlaR viability, CellTiter-Glo luminescence, 96 h, stronger effect = lower value. In outline:
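PEO1, PEO4 and PEO1/OlaR ovarian cancer cells, 600 per well, exposed 96 h at 37C to a dilution series. Viability read by CellTiter-Glo luminescence, normalized to DMSO and empty wells; activity summarized as Z-AUC.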
On the technique in general: qHTS replaces the single test concentration by a dilution series.

Setting [21] is: measured here: PEO1 parental Z-AUC.

The structures appear in SMILES notation. Results filed as inconclusive are left out. The source made the active and inactive calls. Unless noted, the call rests on the fitted dose curve; in most records, active means well fitted inhibition curve with a large enough effect; inconclusive means small, poorly fitted or top-dose-only effect; inactive means flat fitted curve, though single readings scatter.

Turning to `O=C(Nc1cccc(C2=NCCN2)c1)Nc1cccc(C2=NCCN2)c1`, the Potency is 8.91 µM (active) in assay [1] (parasite line A); 11.2 µM (active) in assay [1] (parasite line B); 10 µM (active) in assay [2]; 0.398 µM (active) in assay [3]; 7.08 µM (active) in assay [4]; 2.82 µM (active) in [5]. In addition, the Potency in assay [6] was 2.82 µM (active); in assay [7] it was 5.01 µM (active); in [8], 5.01 µM (active); in [9] it was 4.47 µM (active); in assay [10], 1.12 µM (active); in assay [11], 15.1 µM (active). Besides, the Potency in assay [12] is 15.1 µM (active); in assay [13], 13.5 µM (active); in [14], 15.1 µM (active); in [15], 13.5 µM (active); in [16] it was 12 µM (active); in assay [17], 3.55 µM (active). Also, the Potency in assay [18] and in assay [19] was 6.31 µM (active) in each case.
On to `Cc1cccc(C)c1NC(=O)c1ccccc1C(=O)O`, for which the activity, negative = inhibition was 19.5% (inactive) in assay [1] (parasite line A) and 8.59% (inactive) in [1] (parasite line B). In addition, the Potency entry in assay [2], in assay [3], in [4], in assay [5], in assay [6] and in assay [7] was “inactive” each time. The Potency result in assay [8], in assay [9], in assay [10], in assay [11], in assay [12] and in [13] was “inactive” in each case. For the same molecule, the Potency entry in assay [14], in [15], in [16], in [17], in assay [18] and in assay [19] was “inactive” each time.
For `CC(=O)O[C@]1(C(C)=O)CC[C@H]2[C@@H]3C=C(C)C4=CC(=O)CC[C@]4(C)[C@H]3CC[C@@]21C`, the figures for the Z-AUC in assay [20], in [20] (setting [21]) and in assay [20] (measured here: PEO4 Z-AUC) were 0.958 (inactive), 0.601 and 0.47, respectively.
On to `Cc1ccc(O)c([C@H](CCN(C(C)C)C(C)C)c2ccccc2)c1`, for which the results for the Z-AUC in assay [20], in assay [20] (setting [21]) and in assay [20] (measured here: PEO4 Z-AUC) were -0.294 (inactive), -0.8 and -0.815, respectively. The Potency was 7.08 µM (active) in assay [1] (parasite line A); 3.98 µM (active) in [1] (parasite line B); 6.31 µM (active) in assay [2]; 1 µM (active) in assay [3]; 3.16 µM (active) in assay [4]; 2.51 µM (active) in assay [5]. For the same molecule, the Potency in assay [6] was 3.98 µM (active); in assay [7], 3.55 µM (active); in [8], 11.2 µM (active); in assay [9], 10 µM (active); in assay [10] it was 7.08 µM (active); in assay [11], 13.5 µM (active). Also, the Potency in [12] is 5.36 µM (active); in [13], 13.5 µM (active); in assay [14] it was 3.79 µM (active); in assay [15], 9.53 µM (active); in assay [16], 6.75 µM (active); in assay [17], 5.01 µM (active). Moreover, the Potency was 5.01 µM (active) in [18] and 4.47 µM (active) in assay [19].
Turning to `CC(=O)O[C@H]1C[C@@H]2CC[C@@H]3[C@H](CC[C@@]4(C)[C@H]3C[C@H]([N+]3(C)CCCCC3)[C@@H]4OC(C)=O)[C@@]2(C)C[C@@H]1N1CCCCC1`, the Z-AUC in [20] was 1.73 (inactive); in assay [20] (setting [21]) it was 1.43; in assay [20] (measured here: PEO4 Z-AUC), 1.85. Moreover, the activity, negative = inhibition in assay [1] (parasite line B) is -19.6% (inactive). Further, the Potency entry in assay [2], in assay [5] and in assay [12] was “inactive” in each case.
As for `C[N+]1(CC2COC(c3ccccc3)(C3CCCCC3)O2)CCCCC1` (stereo not drawn), the Potency in assay [1] (parasite line A) is 2.82 µM (active); in assay [1] (parasite line B), 4.47 µM (active); in assay [2], 7.08 µM (active); in [3], 2.51 µM (active); in assay [4], 5.01 µM (active); in assay [5] it was 7.08 µM (active). The Potency in assay [6] was 8.91 µM (active); in assay [7], 6.31 µM (active); in [8], 10 µM (active); in [9], 5.01 µM (active); in assay [10], 5.62 µM (active); in [11] it was 4.78 µM (active). Besides, the Potency in assay [12] was 6.01 µM (active); in assay [13], 10.7 µM (active); in assay [14], 4.78 µM (active); in [15], 4.78 µM (active); in [16] it was 5.36 µM (active); in assay [17] it was 8.91 µM (active). The Potency in [18] and in [19] was 7.08 µM (active) each time.
Turning to `CCN(CC)CCNc1ccc(CO)c2sc3ccccc3c(=O)c12`, the Potency in assay [1] (parasite line A) was 1.78 µM (active); in [1] (parasite line B) it was 3.55 µM (active); in [2], 2 µM (active); in assay [3] it was 2 µM (active); in assay [4], 2.24 µM (active); in assay [5], 1 µM (active). Moreover, the Potency in [6] is 0.794 µM (active); in assay [7], 2 µM (active); in assay [8] it was 0.794 µM (active); in [9], 1 µM (active); in [10], 0.355 µM (active); in [11] it was 1.69 µM (active). The Potency in assay [12] was 3.38 µM (active); in assay [13] it was 7.57 µM (active); in assay [14], 4.26 µM (active); in [15], 4.26 µM (active); in assay [16], 4.26 µM (active); in assay [17] it was 2.82 µM (active). Moreover, the results for the Potency in [18] and in assay [19] were 0.891 µM (active) and 1 µM (active), respectively.
